37 molecules from PubChem BioAssay (Tox21) can be followed below.

Inconclusive results are not listed. A number with no mark means an inactive call. Activity calls are given as the source filed them. Unless noted, calls follow the shape of the dose curve; as a rule, active = well fitted cell-killing curve with a large enough effect in the repeat runs; inconclusive = weak or mixed curves, or effect the other way; inactive = no such curve, though single readings can be large or run the other way.
% is scaled to controls: 0 for no effect and ±100 for the full control effect.

One test in a line: qHTS assay for small molecule agonists of the antioxidant response element (ARE) signaling pathway - cell viability counter screen (AID 743203; calls by dose curve; also: nearly all actives have a fitted effect of over 55% in size). Particulars: ARE-bla HepG2 viability, CellTiter-Glo luminescence, 16 h; series mostly up to 73.3 µM. In a few lines: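 Viability counter screen: stably transfected ARE-bla HepG2 line, 16 hrs compound exposure at 37C/5% CO2, ATP-based CellTiter-Glo luminescence measured in the reporter wells.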
Background: In qHTS, concentration-response curves come from the screen itself.
With `C=C[C@@H](C)CCC=C(C)C`, the molecule was classed as inactive.
The same measure, in the same setting: as for `CCC(=O)c1ccc(O)cc1`, the entry is “inactive”; as for `CN[C@@H]1[C@@H](O)[C@@H](O[C@@H]2[C@H](O)[C@H](O[C@H]3OC(CN)=CC[C@H]3N)[C@@H](N)C[C@H]2N)OCC1(C)O` (stereo not given in full), “inactive”.
Still for that read-out and setting: as for `CCc1nccnc1C`, the entry is “inactive”; as for `CCCCOC(=O)C(=O)OCCCC`, “inactive”; as for `CC(C)COC(=O)CCCCC(=O)OCC(C)C`, “inactive”.
Consider `Cc1cc(O)c2c(c1)C(=O)c1cccc(O)c1C2=O`, for which the result was inactive.
Same read-out and setting: as for `O=CN1CCOCC1`, the entry is “inactive”; as for `C[C@H](CCC(=O)NCC(=O)O)[C@H]1CC[C@H]2[C@@H]3[C@H](O)C[C@@H]4C[C@H](O)CC[C@]4(C)[C@H]3C[C@H](O)[C@]12C`, “inactive”.
Consider `O=C1NC2NC(=O)NC2N1` (stereo not given), for which the call was inactive.
As for `Cc1ccccc1OCC1CO1` (stereo not given), the result was inactive.
Still for that read-out and setting: the value for `Cc1cccc(Nc2ccncc2S(=O)(=O)NC(=O)NC(C)C)c1` was “inactive”; that for `CC1=CC[C@H](CC=O)C1(C)C` was “inactive”; that for `OC(CCN1CCCCC1)(c1ccccc1)c1ccccc1` was “inactive”.
Same read-out and setting: as for `NS(=O)(=O)c1cc2c(cc1Cl)NC(CC1CCCC1)NS2(=O)=O` (stereo not given), the entry is “inactive”.
With `COc1cccc2sc(N)nc12`, the molecule was classed as inactive.
`CN(C)CCCNCCC#N`: the result was inactive.
Consider `CCC(O)C(C)(C)C` (stereo not given), for which the result was inactive.
Turning to `C=CCOC(=O)c1ccc(C(=O)OCC=C)c(C(=O)OCC=C)c1`, the molecule was called inactive.
As to `Nc1ccc(/C=C/c2ccc(N)cc2S(=O)(=O)O)c(S(=O)(=O)O)c1`, the viability change, negative = cytotoxic is -11% [at 0.756 µM].
As for `CC(Cl)COP(=O)(OCC(C)Cl)OCC(C)Cl` (stereo not given), the call was inactive.
`CCNC(=O)NCCCOc1cccc(CN2CCCCC2)c1`: the outcome was inactive.
Same read-out and setting: the value for `Cc1ncc([N+](=O)[O-])n1CC(O)CCl` (stereo not given) was “inactive”.
On the same count and under the same terms, as for `COCCOCCOCCOC`, the entry is “inactive”; as for `CCCCC/C=C/CC(=O)OC`, “inactive”; as for `O=C(c1ccc2c(c1)C(=O)OC2=O)c1ccc2c(c1)C(=O)OC2=O`, “inactive”.
With `NC(=O)NC(=O)Cc1ccccc1`, the call was inactive.
Regarding `CCOC(=O)CC(CC(=O)OCC)(OC(C)=O)C(=O)OCC`, the molecule was called inactive.
The same measure, in the same setting: the value for `CCC1COC(=O)O1` (stereo not given) was “inactive”.
On to `COCC(=O)Nc1c(I)c(C(=O)NCC(O)CO)c(I)c(C(=O)N(C)CC(O)CO)c1I` (stereo not given), for which the outcome was inactive.
Same read-out and setting: the value for `CCS(=O)(=O)CCn1c([N+](=O)[O-])cnc1C` was “inactive”; that for `NC(=O)NNC(N)=O` was “inactive”.
The same measure, in the same setting: the value for `Cc1ccccc1C` was “inactive”.

Another test can be described thus: qHTS assay for small molecule activators of the heat shock response signaling pathway - cell viability counter screen (AID 743209). Also: nearly all actives have a fitted effect of over 50% in size. The settings on record: HSE-bla HeLa viability, CellTiter-Glo luminescence, 5 h; series mostly up to 62.6 µM. In a few lines:
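Viability of HSE-bla HeLa cells is measured with CellTiter-Glo in the wells already used for the reporter read. Compound exposure lasts 5 h at 37 C, and luminescence is read after 30 min at room temperature.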
In the case of `C=C[C@@H](C)CCC=C(C)C`, the molecule was called inactive.
`CCC(=O)c1ccc(O)cc1`: the call was inactive.
On the same count and under the same terms, as for `CN[C@@H]1[C@@H](O)[C@@H](O[C@@H]2[C@H](O)[C@H](O[C@H]3OC(CN)=CC[C@H]3N)[C@@H](N)C[C@H]2N)OCC1(C)O` (stereo not given in full), the entry is “inactive”; as for `CCc1nccnc1C`, “inactive”; as for `CCCCOC(=O)C(=O)OCCCC`, “inactive”.
On the same count and under the same terms, the value for `CC(C)COC(=O)CCCCC(=O)OCC(C)C` was “inactive”; that for `Cc1cc(O)c2c(c1)C(=O)c1cccc(O)c1C2=O` was “inactive”.
Consider `O=CN1CCOCC1`, for which the outcome was inactive.
For `OCCCCCCCl`, the call was inactive.
Still for that read-out and setting: as for `C[C@H](CCC(=O)NCC(=O)O)[C@H]1CC[C@H]2[C@@H]3[C@H](O)C[C@@H]4C[C@H](O)CC[C@]4(C)[C@H]3C[C@H](O)[C@]12C`, the entry is “inactive”.
With `O=C1NC2NC(=O)NC2N1` (stereo not given), the call was inactive.
Turning to `CCOC(=O)CCc1ccccc1`, the result was inactive.
For the molecule `Cc1ccccc1OCC1CO1` (stereo not given), the molecule was classed as inactive.
In the case of `O=c1[nH]c(=O)c2[nH]c(=O)[nH]c2[nH]1`, the activity change, negative = cytotoxicity is -0.886% [at 13.2 µM].
In the case of `Cc1cccc(Nc2ccncc2S(=O)(=O)NC(=O)NC(C)C)c1`, the molecule was classed as inactive.
Turning to `CC1=CC[C@H](CC=O)C1(C)C`, the result was inactive.
Still for that read-out and setting: the value for `OC(CCN1CCCCC1)(c1ccccc1)c1ccccc1` was “inactive”; that for `COc1cccc2sc(N)nc12` was “inactive”; that for `CN(C)CCCNCCC#N` was “inactive”.
Same read-out and setting: the value for `CCC(O)C(C)(C)C` (stereo not given) was “inactive”; that for `C=CCOC(=O)c1ccc(C(=O)OCC=C)c(C(=O)OCC=C)c1` was “inactive”.
With `C=C(C)[C@@H]1CC[C@@H](C)C[C@@H]1O`, the molecule was called inactive.
On to `Nc1ccc(/C=C/c2ccc(N)cc2S(=O)(=O)O)c(S(=O)(=O)O)c1`, for which the activity change, negative = cytotoxicity is 6.28% [at 0.55 µM].
As for `CC(Cl)COP(=O)(OCC(C)Cl)OCC(C)Cl` (stereo not given), the molecule was classed as inactive.
Turning to `CCNC(=O)NCCCOc1cccc(CN2CCCCC2)c1`, the molecule was called inactive.
On the same count and under the same terms, the value for `COCCOCCOCCOC` was “inactive”; that for `CCCCC/C=C/CC(=O)OC` was “inactive”.
Same read-out and setting: the value for `O=C(c1ccc2c(c1)C(=O)OC2=O)c1ccc2c(c1)C(=O)OC2=O` was “inactive”.
Same read-out and setting: the value for `NC(=O)NC(=O)Cc1ccccc1` was “inactive”; that for `CCOC(=O)CC(CC(=O)OCC)(OC(C)=O)C(=O)OCC` was “inactive”; that for `CCC1COC(=O)O1` (stereo not given) was “inactive”.
Consider `COCC(=O)Nc1c(I)c(C(=O)NCC(O)CO)c(I)c(C(=O)N(C)CC(O)CO)c1I` (stereo not given), for which the call was inactive.
On to `CCS(=O)(=O)CCn1c([N+](=O)[O-])cnc1C`, for which the call was inactive.
The same measure, in the same setting: as for `NC(=O)NNC(N)=O`, the entry is “inactive”; as for `Cc1ccccc1C`, “inactive”.

A further test can be described thus: qHTS assay for small molecule activators of the heat shock response signaling pathway (AID 743210; active = well fitted activation curve with a large enough effect in the signal ratio in the repeat runs, with a control signal flat, not every such curve was filed as active; the % refers to the signal ratio). The settings on record: HeLa HSE-bla reporter, beta-lactamase ratio, 5 h; series mostly up to 62.6 µM. The method in brief: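 Fluorescence from a cleaved B/G FRET substrate (2.5 h, room temp) reports HSE-driven beta-lactamase in HeLa cells treated 5 h at 37 C with DMSO-dissolved compounds.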
For `C=C[C@@H](C)CCC=C(C)C`, the outcome was inactive.
On the same count and under the same terms, as for `CCC(=O)c1ccc(O)cc1`, the entry is “inactive”; as for `CN[C@@H]1[C@@H](O)[C@@H](O[C@@H]2[C@H](O)[C@H](O[C@H]3OC(CN)=CC[C@H]3N)[C@@H](N)C[C@H]2N)OCC1(C)O` (stereo not given in full), “inactive”; as for `CCc1nccnc1C`, “inactive”.
Regarding `CCCCOC(=O)C(=O)OCCCC`, the outcome was inactive.
Same read-out and setting: as for `CC(C)COC(=O)CCCCC(=O)OCC(C)C`, the entry is “inactive”; as for `Cc1cc(O)c2c(c1)C(=O)c1cccc(O)c1C2=O`, “inactive”.
On to `O=CN1CCOCC1`, for which the outcome was inactive.
Still for that read-out and setting: the value for `OCCCCCCCl` was “inactive”; that for `C[C@H](CCC(=O)NCC(=O)O)[C@H]1CC[C@H]2[C@@H]3[C@H](O)C[C@@H]4C[C@H](O)CC[C@]4(C)[C@H]3C[C@H](O)[C@]12C` was “inactive”.
Still for that read-out and setting: the value for `O=C1NC2NC(=O)NC2N1` (stereo not given) was “inactive”; that for `CCOC(=O)CCc1ccccc1` was “inactive”.
On the same count and under the same terms, the value for `Cc1ccccc1OCC1CO1` (stereo not given) was “inactive”.
In the case of `O=c1[nH]c(=O)c2[nH]c(=O)[nH]c2[nH]1`, the activation is -0.669% [at 13.2 µM].
As to `Cc1cccc(Nc2ccncc2S(=O)(=O)NC(=O)NC(C)C)c1`, the result was inactive.
The same measure, in the same setting: as for `CC1=CC[C@H](CC=O)C1(C)C`, the entry is “inactive”; as for `OC(CCN1CCCCC1)(c1ccccc1)c1ccccc1`, “inactive”; as for `NS(=O)(=O)c1cc2c(cc1Cl)NC(CC1CCCC1)NS2(=O)=O` (stereo not given), “inactive”.
Turning to `COc1cccc2sc(N)nc12`, the result was inactive.
On the same count and under the same terms, the value for `CN(C)CCCNCCC#N` was “inactive”.
The same measure, in the same setting: as for `CCC(O)C(C)(C)C` (stereo not given), the entry is “inactive”; as for `C=CCOC(=O)c1ccc(C(=O)OCC=C)c(C(=O)OCC=C)c1`, “inactive”.
Still for that read-out and setting: the value for `C=C(C)[C@@H]1CC[C@@H](C)C[C@@H]1O` was “inactive”.
As for `Nc1ccc(/C=C/c2ccc(N)cc2S(=O)(=O)O)c(S(=O)(=O)O)c1`, the activation was 0.7% [at 0.55 µM].
Turning to `CC(Cl)COP(=O)(OCC(C)Cl)OCC(C)Cl` (stereo not given), the outcome was inactive.
On to `CCNC(=O)NCCCOc1cccc(CN2CCCCC2)c1`, for which the result was inactive.
Same read-out and setting: as for `Cc1ncc([N+](=O)[O-])n1CC(O)CCl` (stereo not given), the entry is “inactive”; as for `COCCOCCOCCOC`, “inactive”.
On to `CCCCC/C=C/CC(=O)OC`, for which the result was inactive.
Consider `O=C(c1ccc2c(c1)C(=O)OC2=O)c1ccc2c(c1)C(=O)OC2=O`, for which the outcome was inactive.
The same measure, in the same setting: the value for `NC(=O)NC(=O)Cc1ccccc1` was “inactive”; that for `CCOC(=O)CC(CC(=O)OCC)(OC(C)=O)C(=O)OCC` was “inactive”; that for `CCC1COC(=O)O1` (stereo not given) was “inactive”.
Take `COCC(=O)Nc1c(I)c(C(=O)NCC(O)CO)c(I)c(C(=O)N(C)CC(O)CO)c1I` (stereo not given): the result was inactive.
The same measure, in the same setting: the value for `CCS(=O)(=O)CCn1c([N+](=O)[O-])cnc1C` was “inactive”; that for `NC(=O)NNC(N)=O` was “inactive”; that for `Cc1ccccc1C` was “inactive”.
